Screening data deposited in PubChem by National Center for Advancing Translational Sciences (NCATS).
TDP-43 rescue: inhibitors of TDP-43 toxicity in yeast; yeast TDP-43 toxicity rescue, BacTiter-Glo growth, 24 h; AID 1347073; 45,000 compounds, 0.45% hits; Potency, µM (highest dose often 46.1 µM), usual class: activators; active means well fitted activation curve with a large enough effect; further: 0% is about no effect; nearly all actives have a fitted effect of over 55% in size
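TDP-43-expressing yeast, pregrown in raffinose, seeded at OD600 0.02 in galactose medium with compound for 24 hr at 30 deg C. Growth read by BacTiter-Glo luminescence, so rescue of toxicity appears as activation.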
Active calls of the source: *; i = inactive. Many of the other results were omitted from the sample, so hits are more common in it than they were. Potency means the concentration at half of the fitted maximal effect.

SMILES	TDP-43 rescue
CC(=O)OC[C@H]1COc2ccc3ccccc3c2[C@H]1N(C)C(C)=O	i
CCCSc1ncc(Cl)c(C(=O)Nc2c(C(=O)c3ccc(C)cc3)oc3ccccc23)n1	i
CCCCC(=O)NCc1ccccc1Cl	i
Cc1nc(N2CCCCC2)c2c(C)c(C(=O)Nc3ccccc3C(F)(F)F)sc2n1	18µM*
O=C(O)CCC(=O)Nc1cccc(-c2csc(-c3ccccc3)n2)c1	i
CCc1nc2ccc(C(=O)NCC3CCCCC3)cn2c1N(CCC(C)C)CCN(C)C	i
COc1ccc(-c2nc(S(=O)(=O)c3ccc(Cl)cc3)c(N3CCCCCC3)o2)cc1	i
CN(C(=O)c1cccc(COc2ccc(Cl)cc2Cl)c1)c1ccccc1	i
CCCCSc1nnc2c(n1)OC(c1ccc(C)s1)Nc1ccccc1-2 (stereo not given)	i
Cc1ccccc1NC(=O)c1c(NC(=O)Cc2ccccc2)sc2c1CCC2	i
Fc1ccccc1-n1ncc2c1ncn1nc(-c3ccccc3Cl)nc21	i
COc1ccc(CNc2ncnc3c2[nH]c2cc(OC)c(OC)cc23)cc1	i
O=C(NC(=S)Nc1cccc2cnccc12)c1ccccc1	i
CCc1ccc2c(c1)NC(=O)C2(C)Cc1ccc(Cl)cc1 (stereo not given)	i
S=C(NCc1ccc(Cl)cc1)Nc1ccccc1	13µM*
CC(=O)Nc1nc(-c2ccc([N+](=O)[O-])cc2)cs1	i
Clc1cccc(COn2c(-c3ccc(Cl)cc3Cl)nc3ncccc32)c1	25µM*
COCCCN1C(=O)c2ccccc2CC1(C)C(=O)NC1CCCCC1 (stereo not given)	i
C#CCOc1nc(Nc2cccc([N+](=O)[O-])c2)nc(OCC#C)n1	i
CC1CC1C(=O)Nc1nc(-c2cccs2)c(-c2cccs2)s1 (stereo not given)	11µM*
COc1cc(NC(=O)CN2C(=O)C(c3ccc(Cl)cc3)=NC23CCCCC3)cc(OC)c1	i
CCCSc1nc2sc3c(c2c(=O)n1-c1ccc(C)cc1)CCCC3	i
CN=c1scc(-c2ccccc2F)n1/N=C/c1ccc[nH]1	i
Cc1cccc(C)c1NC(=O)/C(C#N)=C/c1ccsc1	20µM*
Cc1ccccc1NC(=O)N1CCc2cc(S(=O)(=O)N3CCC(C)CC3)ccc21	i
